Laboratory results taken from PubChem BioAssay (NCATS).
Inconclusive results are not listed. A call without a number means that no potency is given here. The source made the active and inactive calls. Calls come from the whole dose curve. Bridge positions count the residues as written; N and C are the ends. Peptide text beside a SMILES is read from it.

Assay: Confirmatory qHTS to identify inhibitors of SARS-CoV-2 cell entry (AID 1645844); note: nearly all actives have a fitted effect of over 45% in size; note: potency is the fitted concentration of half-maximal effect
Details: SARS-CoV-2 pseudotyped particle cell entry, luciferase; series mostly up to 57.2 µM
Method in brief: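 HEK293-ACE2, overnight seeding; cpd 1 h, 37C/5% CO2; + SARS-CoV-2-S MLV PP (Wuhan-Hu-1, ΔC19); 48 h; Bright-Glo luminescence. Data normalised to S PP and bald PP wells.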

Structure (SMILES)	Potency
CN(C)C(=O)c1cc2cnc(Nc3ccc(N4CCNCC4)cn3)nc2n1C1CCCC1	inactive
Cc1c(N)nc(C(CC(N)=O)NCC(N)C(N)=O)nc1C(=O)NC(C(=O)NC(C)C(O)C(C)C(=O)NC(C(=O)NCCc1nc(-c2nc(C(=O)NCCCN[C@@H](C)c3ccccc3)cs2)cs1)C(C)O)C(O[C@@H]1O[C@@H](CO)[C@@H](O)[C@H](O)[C@@H]1O[C@H]1O[C@H](CO)[C@@H](O)[C@H](OC(N)=O)[C@@H]1O)c1cnc[nH]1 (stereo partly specified)	21.5 nM (active)
CCOc1nc2cccc(C(=O)OC(C)OC(=O)OC3CCCCC3)c2n1Cc1ccc(-c2ccccc2-c2nn[nH]n2)cc1 (stereo unspecified)	2410 nM (active)

Assay: Cytotoxicity counterscreen for inhibitors of SARS-CoV-2 cell entry (AID 1645845); note: nearly all actives have a fitted effect of over 50% in size
Details: cell viability (SARS-CoV-2 entry assay cells); series mostly up to 57.1 µM
Method in brief: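 Counterscreen run in the same HEK293-ACE2 line as the pseudotyped-particle entry assay, without particles. Viability after 48 h at 37 C was read as ATP luminescence, scaled between cell-containing and cell-free wells.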

Structure (SMILES)	Potency	outcome
CCCCCCCCCCCCCCCC(=O)OCC(O)C1OC(=O)C(O)=C1O (stereo unspecified)	inactive	
CC(=O)Oc1c(C)cc(OCC(O)CNC(C)C)c(C)c1C (stereo unspecified)	inactive	
Oc1cc(O)cc(O)c1	inactive	
CC(C)(C)NC(=O)N[C@H](C(=O)N1C[C@H]2[C@@H]([C@H]1C(=O)NC(CC1CCC1)C(=O)C(N)=O)C2(C)C)C(C)(C)C (stereo partly specified)	inactive	
CCCCCCO[C@@H](C)c1cccc(-c2csc(NC(=O)c3cc(Cl)c(/C=C(\C)C(=O)O)c(Cl)c3)n2)c1OC	inactive	
CC(C)(S)[C@H](N)C(=O)O		inactive [at 5.25 µM]
CC[N+](CC)(CC)CCC(O)(c1ccccc1)C1CCCCC1 (stereo unspecified)	inactive	
CCC(C)C(C(=O)OCC[N+](C)(CC)CC)c1ccccc1 (stereo unspecified)	inactive	
NC(N)=NCC1COC2(CCCCC2)O1 (stereo unspecified)	inactive	
C=Cc1c(C)c2cc3nc(c(CC(=O)N[C@@H](CC(=O)O)C(=O)O)c4nc(cc5[nH]c(cc1[nH]2)c(C)c5CC)C(C)=C4C(=O)O)[C@@H](CCC(=O)O)[C@@H]3C	inactive	
CN1N=C2CCN(C(=O)[C@H](COCc3ccccc3)NC(=O)C(C)(C)N)C[C@]2(Cc2ccccc2)C1=O	inactive	
CO/N=C(\C(=O)N[C@@H]1C(=O)N2C(C(=O)OCOC(=O)C(C)(C)C)=C(/C=C\c3scnc3C)CS[C@H]12)c1csc(N)n1	inactive	
CN(C)C(=O)c1cc2cnc(Nc3ccc(N4CCNCC4)cn3)nc2n1C1CCCC1	inactive	
CN(C)CCC(O)(c1ccccc1)c1ccccc1Cl (stereo unspecified)	inactive	
O=C(O)C(O)[C@H](O)[C@H](O)[C@H](O)[C@H](O)CO (stereo partly specified)	inactive	
CCOc1ccc(N=C(C)Nc2ccc(OCC)cc2)cc1	inactive	
CCCCCCCCCCCCOC(=O)CS(=O)(=O)O	inactive	
COc1ccc(CNc2nc(N3CCC[C@H]3CO)ncc2C(=O)NCc2ncccn2)cc1Cl	inactive	
NCCS[As](SCCN)c1ccc(Nc2nc(N)nc(N)n2)cc1	inactive	

Structure (SMILES)	Potency	outcome
NCCCC[C@H](NC(=O)[C@@H]1CCCN1C(=O)[C@@H]1CSSC[C@H](NC(=O)CNC(=O)CNC(=O)CN)C(=O)N[C@@H](Cc2ccc(O)cc2)C(=O)N[C@@H](Cc2ccccc2)C(=O)N[C@@H](CCC(N)=O)C(=O)N[C@@H](CC(N)=O)C(=O)N1)C(=O)NCC(N)=O (H-GGGCYFQNCPKG-NH2; disulfide 4-9)	inactive	
Cc1c(C)c2c(c(C)c1OC(=O)CCC(=O)O)CC[C@@](C)(CCC[C@H](C)CCC[C@H](C)CCCC(C)C)O2	inactive	
CCC(=O)O[C@@H](OP(=O)(CCCCc1ccccc1)CC(=O)N1C[C@H](C2CCCCC2)C[C@H]1C(=O)O)C(C)C (stereo partly specified)		inactive [at 11.3 µM]
O=C(Nc1ccc(O)cc1)c1ccccc1O	inactive	
CC1CC(OC(=O)C(O)c2ccccc2)CC(C)(C)C1 (stereo unspecified)	inactive	
CCCCCCCCCCCCCCCCCC(=O)NCCCC[C@H](NC(=O)CC[C@@H](NC(=O)[C@H](C)NC(=O)[C@@H](C)O[C@H]1[C@H](O)[C@@H](CO)OC(O)[C@@H]1NC(C)=O)C(N)=O)C(=O)O (stereo partly specified)	inactive	
CCCCC(=O)N(Cc1ccc(-c2ccccc2-c2nn[nH]n2)cc1)[C@H](C(=O)O)C(C)C	inactive	
CCN(CC)C(=O)[C@]1(c2ccccc2)C[C@H]1CN	inactive	
C=C1c2c(Cl)ccc(O)c2C(O)=C2C(=O)[C@@]3(O)C(O)=C(C(N)=O)C(=O)[C@@H](N(C)C)[C@@H]3[C@@H](O)[C@H]12	inactive	
CCCCN(CCCC)C(=S)[S-].CCCCN(CCCC)C(=S)[S-].[Zn+2]	inactive	
CC[C@H]1OC(=O)C[C@@H](O)[C@H](C)[C@@H](O[C@@H]2O[C@H](C)[C@@H](O)[C@H](N(C)C)[C@H]2O)[C@@H](CCN2C[C@H](C)C[C@H](C)C2)C[C@@H](C)C(=O)/C=C/C(C)=C/[C@@H]1CO[C@@H]1O[C@H](C)[C@@H](O)[C@@H](OC)[C@H]1OC	inactive	
C[N+](C)(C)CC(O)CC(=O)O (stereo unspecified)	inactive	
C[N+]1(C)CCN(CC(O)(c2ccccc2)C2CCCCC2)CC1 (stereo unspecified)	inactive	
COc1ccc(CNCC(O)COc2ccc3[nH]c(=O)ccc3c2)cc1OC (stereo unspecified)	inactive	
CON=C1C[C@]2(C[C@@H]3C[C@@H](C/C=C(\C)C[C@@H](C)/C=C/C=C4\CO[C@@H]5[C@H](O)C(C)=C[C@@H](C(=O)O3)[C@]45O)O2)O[C@H](/C(C)=C/C(C)C)[C@H]1C	inactive	
CC(OC(=O)NCC1(CC(=O)O)CCCCC1)OC(=O)C(C)C (stereo unspecified)	inactive	
CCCCC(O)c1ccccc1 (stereo unspecified)	inactive	
C=CC1(C)CC(=O)C2(O)C(C)(O1)C(OC(C)=O)C(OC(=O)CCN(C)C)C1C(C)(C)CCC(O)C12C (stereo unspecified)	inactive	
CCOc1nc2cccc(C(=O)OC(C)OC(=O)OC3CCCCC3)c2n1Cc1ccc(-c2ccccc2-c2nn[nH]n2)cc1 (stereo unspecified)	inactive	
